Rows were chosen to be rich in hits. Some 2.1% of all compounds tested hit in one or more screens of this group.
B2AR arrestin: agonists driving beta-arrestin recruitment to human beta2-adrenergic receptor; P07550; beta-arrestin recruitment to beta2AR, cell-based reporter; Potency, µM (series often up to 46.1 µM), for inactives: top-dose activation, usual class: activators; hit rate 0.02% among 330,000; AID 492947;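 further: potency means the concentration at half of the fitted maximal effect; 0% = DMSO controls and full agonism = EC100 isoproterenol or metaproterenol; nearly all actives have a fitted effect of over 65% in size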
p53 reactivation: re-activators of mutant p53 | hit rate 0.063% among 320,000 | AID 504706 | H1299 p53-A138V BP100-luciferase reporter, luminescence, 24 h | Potency, µM (titrated, usually from 92.2 µM), without a hit: top-dose activity change, positive = activation, most hits filed as activators; further: potency means the concentration at half of the fitted maximal effect; % of control where 0% means no effect; nearly all actives have a fitted effect of over 45% in size
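H1299 (p53-null), stable ts p53-A138V + BP100-Luc; 1000 cells/well, Opti-MEM/10% FBS; cpd 4 pt, 1:5; 24 h, 37 deg C, 5% CO2; detection reagent 10 min RT; luminescence.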
ClpP mod: qHTS Assay for Activators of ClpP. ATP-dependent Clp protease proteolytic subunit (Bacillus subtilis (strain 168)), P80244. purified B. subtilis ClpP, FRET peptide cleavage, 20 min. AID 651965, 2013. Potency, µM (highest dose often 57.5 µM), for the others: top-dose activity change, negative = active. hit rate 1.9% among 340,000; active means well fitted falling curve with a large enough effect; inconclusive means small, poorly fitted or top-dose-only effect; inactive means no such curve, though single readings can be large or run the other way; further: potency means the concentration at half of the fitted maximal effect; the source files actives as falling curves though it sought activators and does not explain the sign; nearly all actives have a fitted effect of over 65% in size
Target sequence (P80244 whole entry, looked up): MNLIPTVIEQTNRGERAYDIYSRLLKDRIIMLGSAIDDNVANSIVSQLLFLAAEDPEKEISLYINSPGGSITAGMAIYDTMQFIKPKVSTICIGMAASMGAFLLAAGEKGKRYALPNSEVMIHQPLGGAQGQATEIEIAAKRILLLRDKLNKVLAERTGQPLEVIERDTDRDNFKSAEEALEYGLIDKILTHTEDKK
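ClpP 10 microg/mL final, pH 8 Tris/KCl buffer with BSA, glycerol, Tween-20; compound pinned in; FRET-FV substrate; RT 20 min; Ex320/Em430; ΔFRET vs ADEP 5.8 microM, DMSO, no enzyme.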
Giardia killer: kills Giardia lamblia; hit rate 0.15% among 340,000; Giardia lamblia trophozoite viability; activity change, % at 7.66 µM, hits read low; in the data active means activity change below about -80%; inconclusive means between about -30% and that limit;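 further: parasites exposed to compound for two days anaerobically before the ATP read; on the % scale 0 is the no-effect control and ±100 the full control effect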
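Compounds were tested on trophozoites seeded at 100 cells/well and held 48 hrs at 37 deg C anaerobically. An ATP-based luminescent kit measured the remaining live cells.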
Mito fusion act: inhibitors of mitochondrial division or activators of mitochondrial fusion | S. cerevisiae fusion-defective mutant growth rescue, CellTiterGlo 48 h | Potency, µM (top dose mostly 46.1 µM), for inactives: at the highest dose growth rescue (activation), usual class: activators | hit rate 0.23% among 320,000; further: potency means the concentration at half of the fitted maximal effect; % of control where 0% means no effect; nearly all actives have a fitted effect of over 45% in size
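Luminescent cell viability in 1536-well qHTS format served as the measure of rescued growth in ts fusion-mutant S. cerevisiae cultured on non-fermentable YPEG for 48 hours at 37C.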
uPA generation: inhibitors of cell surface uPA generation; cell surface uPA generation assay, qHTS; Potency, µM (top dose mostly 38.3 µM), inactives show at the top dose activity change, negative = inhibition, hits mostly inhibitors; hit rate 0.31% among 330,000; active means well fitted inhibition curve with a large enough effect; inconclusive means small, poorly fitted or top-dose-only effect; inactive means no such curve, though single readings can be large or run the other way; tested in mouse RAW 264.7 cells; further: potency means the concentration at half of the fitted maximal effect; on the % scale 0 is the no-effect control and ±100 the full control effect; nearly all actives have a fitted effect of over 55% in size
An asterisk follows results filed as active; ? = inconclusive; · = no result shown; ! = not active in a repeat. Unless noted, the call rests on the fitted dose curve; in most records, active means well fitted curve in the direction sought with a large enough effect; inconclusive means small, poorly fitted or top-dose-only effect, or another doubt; inactive means no such curve, though single readings can be large; an effect the other way counts as inactive or inconclusive.

SMILES | B2AR arrestin | p53 reactivation | ClpP mod | Giardia killer | Mito fusion act | uPA generation
CCC(C)(C)NC(=O)c1ccc(Sc2nncn2C)c([N+](=O)[O-])c1 | 0% | 23% | 1% | -3 | -5% | 6%
N#Cc1c(-c2ccccc2)cc(-c2ccc3c(c2)OCO3)[nH]c1=O | 0% | -5% | 18µM* | 4 | 3% | -3%
COc1cc(NC(=O)Cn2c(-c3ccccc3)cc(C(C)=O)c2C)cc(OC)c1 | · | · | 0% | · | · | ·
O=C(COC(=O)Cn1nnc2ccccc21)Nc1ccccc1Br | 0% | -1% | 28µM* | 4 | -6% | -15%
NNc1nc2ccc(F)cc2s1 | 0% | ? | -1% | 0 | 14% | -29%
O=C(Cc1ccccc1)NCc1ccc(-n2cccc2)cc1 | -1% | 2% | -1% | 6 | ? | 1.8µM*
CC(=O)Nc1cccc(N/C(N)=N/c2nc(C)cc(C)n2)c1 | 0% | -3% | -3% | 13 | -3% | -2%
COc1ccc(Cc2nc(C(=O)Nc3ccccc3)cs2)cc1 | -1% | 29% | 32µM* | 1 | 15% | 1%
C=CCOC(=O)C1=C(C)NC(SCC(=O)Nc2nccs2)=C(C#N)C1c1ccc(Cl)cc1 (centres undefined) | -1% | -11% | -9% | -3 | 0% | -6%
O=C(CNC(=O)c1cccc(Br)c1)N/N=C/c1cccs1 | 0% | · | -2% | 4 | 1% | 9%
O=C(NCC(=O)N1CC=C(c2ccccc2)CC1)c1ccc(OC(F)F)cc1 | 0% | 0% | -6% | -19 | · | ?
CCc1nnc2c(Nc3ccc(N(CC)CC)cc3C)nc3ccccc3n12 | · | · | 0% | · | · | ·
Cc1ccc(Cn2c(SCc3ccc(C(=O)N4CCCCC4)cc3)nc3ccncc32)cc1 | · | · | -15% | · | · | ·
CCOc1ccc(NC(=O)COC(=O)c2ccccc2OCc2ccccc2Br)cc1 | · | · | -14% | · | · | ·
Cc1nc(SCC(=O)Nc2nccs2)c(C#N)c(C)c1C | 0% | 41% | 5% | ? | 10% | 1µM*
C/C(=N\NC(=O)c1csc(C)c1C)c1ccco1 | -1% | 7.9µM* | -1% | -3 | -1% | -7%
O=C(Nc1ccccc1N1CCCCC1)c1ncoc1-c1ccc(F)cc1 | -1% | -2% | 28µM* | 3 | 7% | 2%
FC(F)(F)c1cc(-c2ccco2)nc(-n2nnc3ccccc32)n1 | 0% | 2% | 28µM* | 10 | 0% | ·
COc1ccc(S(=O)(=O)N(Cc2ccccc2)c2ccccc2C(=O)Nc2ccccc2C(=O)NCc2ccco2)cc1 | 0% | 1% | 22µM* | 9 | -1% | 9%
O=C(Cc1c(O)c2ccccc2[nH]c1=O)NC1CCCCCC1 | 0% | 23% | 20µM* | -5 | 1% | 12%
COc1ccc(Nc2nnc(-c3ccc(C)c(S(N)(=O)=O)c3)c3ccccc23)cc1 | · | · | 1% | · | · | ·
COc1ccc(C(=O)Nc2nc3ccccc3s2)c(OC)c1 | 0% | · | · | -95* | -19% | -18%
CCOc1ccc(-n2cc(-c3ccccc3)c3c(NCc4ccccc4)ncnc32)cc1 | · | · | 5% | · | · | ·
Cc1ccc(Cn2c(=O)c3cccnc3n(CC(=O)Nc3cccc(C(F)(F)F)c3)c2=O)cc1 | -3% | -10% | 32µM*! | 3 | -4% | 2%
CCCCOC(=O)CCc1nc2ccccc2[nH]c1=O | 0% | -2% | ? | 0 | 2% | 5%
Nc1c(Cl)cc(Cl)cc1C(=O)OCC(=O)NC1CC1 | -1% | 1% | 8.9µM* | -12 | 0% | 3%
CS(=O)(=O)Nc1nc2n(n1)C(c1ccccc1)C=C(c1ccc(Br)cc1)N2 (centres undefined) | 0% | -6% | 8.9µM* | -14 | -5% | -3%
O=C(Nc1ccc(N2CCCC2)c(Cl)c1)c1ccc([N+](=O)[O-])o1 | 0% | -5% | · | ? | -8% | -4%
Cc1nn(S(=O)(=O)c2ccc(C(C)(C)C)cc2)c(C)c1S(=O)(=O)N1CCC(C)CC1 | · | · | 2% | · | · | ·
COC(=O)c1ccccc1NC1CC(=O)N(c2c(C)cccc2C)C1=O (centres undefined) | 0% | 18% | 8.9µM* | 14 | 4% | ·

Bioassay records as filed in PubChem.
